# Bioassay records (PubChem)
# Shown are actives, neighbours in structure and some others; about 1.1% of the full set was active somewhere.
# AmpC inh no detg – qHTS Inhibitors of AmpC Beta-Lactamase (assay without detergent); AmpC nitrocefin hydrolysis, absorbance 480 nm, 0.0001% Triton; 330,000 compounds, 0.52% hits; AID 485341, 2010; P00811; Potency, µM (titrated, usually from 57.1 µM), without a hit: at the highest dose activity change, negative = inhibition, usual class: inhibitors;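 further: plate controls were no compound for no effect and no enzyme for full effect; nearly all actives have a fitted effect of over 20% in size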
# Target sequence (P00811 whole entry, looked up): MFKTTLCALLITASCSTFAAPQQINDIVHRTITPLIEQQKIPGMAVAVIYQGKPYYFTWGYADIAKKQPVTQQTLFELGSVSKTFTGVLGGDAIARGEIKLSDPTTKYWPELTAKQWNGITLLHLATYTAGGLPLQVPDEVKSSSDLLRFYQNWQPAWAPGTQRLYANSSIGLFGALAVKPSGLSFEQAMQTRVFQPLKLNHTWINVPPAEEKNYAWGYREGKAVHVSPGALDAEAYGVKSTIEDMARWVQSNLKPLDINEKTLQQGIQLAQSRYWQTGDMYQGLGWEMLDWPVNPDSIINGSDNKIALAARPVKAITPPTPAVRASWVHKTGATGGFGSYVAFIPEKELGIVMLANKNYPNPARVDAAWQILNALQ
#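 AmpC (5.3 nM in the dispensed reagent) in 20 mM phosphate pH 7.0 with 0.01% (detergent screen) or 0.0001% Triton X-100 was preincubated with compounds for 15 min at room temperature. Nitrocefin was then added from an 800 uM solution, and hydrolysis was followed at 480 nm.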
# Giardia FBPA inh-1 – qHTS Assay for Inhibitors of Fructose-1,6-bisphosphate Aldolase from Giardia Lamblia | A8B2U2 | purified Giardia FBPA | Potency, µM (highest dose often 59.6 µM), for the others: at the top dose activity, negative = inhibition, most hits filed as inhibitors | 290,000 compounds, 0.71% hits | AID 2451, 2010; further: nearly all actives have a fitted effect of over 55% in size
# Target sequence (A8B2U2 whole entry, looked up): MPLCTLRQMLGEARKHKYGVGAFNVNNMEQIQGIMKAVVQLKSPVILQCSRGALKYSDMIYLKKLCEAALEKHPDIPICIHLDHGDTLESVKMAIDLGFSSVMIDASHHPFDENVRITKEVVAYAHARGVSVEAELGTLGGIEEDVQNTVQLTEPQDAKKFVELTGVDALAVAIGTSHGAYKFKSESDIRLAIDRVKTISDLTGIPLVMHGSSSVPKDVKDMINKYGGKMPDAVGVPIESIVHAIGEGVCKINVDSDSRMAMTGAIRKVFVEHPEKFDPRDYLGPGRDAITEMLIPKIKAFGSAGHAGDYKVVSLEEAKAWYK
#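 40 nM FBPA preincubated 10 min at RT with compound (up to 57.5 uM final), then substrate plus GAPDH/TPI/NAD/arsenate coupling and diaphorase/resazurin added. Fluorescence read after 20 min at RT, 525/598 nm.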
# AmpC detergent – qHTS Inhibitors of AmpC Beta-Lactamase (assay with detergent); P00811; AID 485294, 2010; 370,000 compounds, 0.041% hits; Potency, µM (top dose mostly 114 µM), without a hit: at the highest dose activity change, negative = inhibition, actives largely listed as inhibitors; AmpC hydrolysis of nitrocefin, absorbance 480 nm, 0.01% Triton;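 further: 0% = no-compound wells and -100% = no-enzyme wells; nearly all actives have a fitted effect of over 25% in size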
#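 AmpC (5.3 nM in the dispensed reagent) in 20 mM phosphate pH 7.0 with 0.01% (detergent screen) or 0.0001% Triton X-100 was preincubated with compounds for 15 min at room temperature. Nitrocefin was then added from an 800 uM solution, and hydrolysis was followed at 480 nm.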
# AMA1-RON2 inh – qHTS for Inhibitors of AMA1-RON; Towards Development of Antimalarial Drug Lead: Primary Screen. 360,000 compounds, 0.2% hits. Potency, µM (titrated, usually from 58.2 µM), for inactives: at the highest dose activity change, negative = inhibition, most hits filed as inhibitors. Plasmodium falciparum AMA1 (3D7) - RON2 peptide interaction. AlphaScreen AMA1-biotinylated RON2 peptide binding;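 further: 0% = vehicle wells and -100% = peptide control; nearly all actives have a fitted effect of over 45% in size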
#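 AMA1 (3D7) with his tag at 25 nM final met compounds first, then biotinylated RON2 peptide at 25 nM; detection used donor plus acceptor beads, 10 µg/mL apiece, read by AlphaScreen after 30 min at room temperature.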
# Giardia growth – qHTS Assay for Inhibitors of Fructose-1,6-bisphosphate Aldolase from Giardia Lamblia: Giardia lamblia growth inhibition; shares compounds with Giardia FBPA inh-1; Giardia lamblia trophozoite growth inhibition; Potency, µM (titrated, usually from 57.5 µM), inactives show at the top dose activity change, negative = inhibition, actives largely listed as inhibitors; 1,500 compounds, 5% hits; AID 2785, 2010;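 further: trophozoites exposed to compound for 48 h at 37 °C; nearly all actives have a fitted effect of over 70% in size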
# Mammal cell tox – qHTS Assay for Inhibitors of Fructose-1,6-bisphosphate Aldolase from Giardia Lamblia: Mammalian cellular toxicity. shares compounds with Giardia FBPA inh-1. mammalian cell viability counter-screen, qHTS. Potency, µM (top dose mostly 57.5 µM), without a hit: at the highest dose viability change, negative = toxicity, usual class: inhibitors. 1,500 compounds, 4% hits;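 further: Chinese hamster ovary cells used as mammalian cytotoxicity surrogate; viability measured as cellular ATP by luminescence; compound exposure lasted 48 h before reading; nearly all actives have a fitted effect of over 60% in size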
# Giardia FBPA inh-2 – qHTS Assay for Inhibitors of Fructose-1,6-bisphosphate Aldolase from Giardia Lamblia: Primary screen confirmation | shares compounds with Giardia FBPA inh-1 | purified Giardia aldolase enzyme activity, qHTS | Potency, µM (top dose mostly 57.5 µM), inactives show at the top dose activity change, negative = inhibition, actives largely listed as inhibitors | 1,500 compounds, 5% hits | AID 2787, 2010; further: nearly all actives have a fitted effect of over 45% in size
# Rabbit aldolase – qHTS Assay for Inhibitors of Fructose-1,6-bisphosphate Aldolase from Giardia Lamblia: Rabbit FBPA Selectivity. shares compounds with Giardia FBPA inh-1. Rabbit muscle FBPA enzyme inhibition, selectivity counter-screen. Potency, µM (series often up to 57.5 µM), inactives show top-dose activity, negative = inhibition, usual class: inhibitors. 1,500 compounds, 4% hits. AID 2794, 2010; further: nearly all actives have a fitted effect of over 60% in size
# GAPDH counter – qHTS Assay for Inhibitors of Fructose-1,6-bisphosphate Aldolase from Giardia Lamblia: Coupling assay counterscreen confirmation; AID 2795, 2010; GAPDH coupling enzyme counterscreen, biochemical, qHTS; 1,500 compounds, 6% hits; Potency, µM (doses to about 57.5 µM), for inactives: top-dose activity change, negative = inhibition, actives largely listed as inhibitors; shares compounds with Giardia FBPA inh-1; further: nearly all actives have a fitted effect of over 55% in size
# Starred values were filed as active, the others as inactive; ? = inconclusive; · = no result given; [ ] = another dose, or the depositor's remark. The call rests on the fitted dose curve; in most records, active means well fitted curve in the direction sought with a large enough effect; inconclusive means small, poorly fitted or top-dose-only effect, or another doubt; inactive means no such curve, though single readings can be large; an effect the other way counts as inactive or inconclusive. Unless noted, on the % scale 0 is the no-effect control and ±100 the full control effect; potency means the concentration at half of the fitted maximal effect.
SMILES,AmpC inh no detg,Giardia FBPA inh-1,AmpC detergent,AMA1-RON2 inh,Giardia growth,Mammal cell tox,Giardia FBPA inh-2,Rabbit aldolase,GAPDH counter
C=CCN=c1scc(C)n1/N=C/c1ccc(O)c(O)c1,-29%[11.4 µM],22µM*,-13%,-4%,8%,-19%,-25%,-29%,-18%
COc1cc2c(cc1OC)C(c1ccc([N+](=O)[O-])cc1)NC(=O)C2 (centres undefined),-9%,6%,1%,14%,·,·,·,·,·
COc1ccccc1OCC#CCN1CCCC(C)C1 (centres undefined),8%,?,-8%,-8%,·,·,·,·,·
c1cc2c(cc1-c1csc(NNC3=NCCCCC3)n1)OCCO2,118%,14µM*,3%,-26%,-9%[10.4 µM],-23%,4%,4%,23%
NC(=O)C1CCN(Cc2nc3ccccc3c(=O)[nH]2)CC1,-19%,-20%,1%,29%,·,·,·,·,·
C/C(=N\N1C(=O)CSC1=S)c1ccc(Br)cc1,-16%[11.4 µM],16µM*,?,51%,-16%,6%,-12%,2%,-6%
CC(C)(C)NC(=O)CN(C(=O)CCC(=O)Nc1nccs1)c1ccccc1F,·,·,·,0%,·,·,·,·,·
C=CCn1c(SCC(=O)Nc2cc(C)on2)nnc1C1COc2ccccc2O1 (centres undefined),8%,7%,-5%,0%,·,·,·,·,·
CCN1CCN(CC(=O)N/N=C/c2cc(Br)cs2)CC1,-11%,18µM*,-17%,-17%,15%,22%,2%,5%,10%
C=CCN(CC=C)CCOc1ccc(C)cc1[N+](=O)[O-],-17%,20µM*,-7%,?,?,2%,-1%,1%,-4%
Cc1c(Br)c(=O)oc2c(Br)c(O)c(O)cc12,-24%,?,-3%,-1%,-5%[38.3 µM],-20%,?,?,-5%
COc1cc(/C=C2\SC(c3ccc(C)cc3)=NC2=O)ccc1O,-29%,18µM*,-2%,0%,26%,-3%,?,-30%,-1%
Cc1cccc(CSc2nc3c(sc4ccccc43)c(=O)n2CCC(=O)NC(C)C)c1,·,·,-4%,·,·,·,·,·,·
O=C(O)Cn1c2c(c3ccccc31)CSc1ccc(Cl)cc1-2,-53%,7.1µM*,-11%,-3%,0%[10.4 µM],2%,17%,13%,16%
O=C(NCc1ccccc1)C(c1ccc(-c2ccccc2)cc1)n1c(=O)c(-c2ccco2)nc2ccccc21 (centres undefined),·,·,·,7%,·,·,·,·,·
CC(=O)N1CCN(C(=S)NC(=O)c2c(-c3ccccc3Cl)noc2C)CC1,-20%,16µM*,-8%,64%,0%[10.4 µM],0%,-3%,9%,2%
CN(C)CCN(C)c1cc2c(c3c1ccn3C)C1CCC2O1 (centres undefined),·,·,·,-3%,·,·,·,·,·
O=C(Cn1ncc2c3ccccc3n(Cc3cccc(Cl)c3)c2c1=O)NC1CCCCCC1,·,·,22%,·,·,·,·,·,·
COc1ccccc1N(C)S(=O)(=O)c1ccc(C)c(C(=O)NC(C)c2ccccn2)c1 (centres undefined),15%,·,-10%,-11%[11.6 µM],·,·,·,·,·
COc1ccc(N2CCN(C(=O)c3c(C)oc4ncnc(N5CCCCC5)c34)CC2)cc1,·,·,4%,·,·,·,·,·,·
Cc1ccc(NS(=O)(=O)c2cc(-c3cc(C)no3)ccc2C(C)C)nc1,-18%,20µM*,?,8%,-4%,9%,?,?,?
CCOC(=O)C(C(=O)OCC)c1cc(Br)c2noc3c2c1C(=O)c1ccccc1-3,-31%,0.35µM*,4%,-23%,-18%,?,?,?,?
CC1=NN(C(N)=S)C(=O)C1N=Nc1cccc(C(=O)O)c1 (centres undefined),-18%,?,-3%,98%,-15%[38.3 µM],-2%,-16%,-12%,-8%
CC1CCCCN1S(=O)(=O)c1ccc(C(=O)Nc2nnc(-c3ccccc3Cl)o2)cc1 (centres undefined),-25%,?,-9%,73%,·,·,·,·,·
COc1ccccc1OCC#CCNC1CCCCC1C (centres undefined),7%,1.6µM*,-2%,-4%,22%[38.3 µM],12%,2%,17%,3%
SMILES,AmpC inh no detg,Giardia FBPA inh-1,AmpC detergent,AMA1-RON2 inh,Giardia growth,Mammal cell tox,Giardia FBPA inh-2,Rabbit aldolase,GAPDH counter
Nc1ccc(/C=C/c2ccc3ncccc3c2)cc1,-16%,5%,8%,-2%,·,·,·,·,·
COc1cc(OC)cc(C(=O)NC(=S)N2C[C@H]3C[C@H](C2)c2cccc(=O)n2C3)c1,-26%,11µM*,-13%,93%,18%,12%,6%,-2%,13%
C=CCSC1=N/C(=C\C=C\c2ccco2)C(=O)S1,-50%,6.3µM*,-13%,?,16%,14%,-10%,11%,1%
O=C1ON=C(c2ccccc2)/C1=C/c1ccc(O)c(O)c1,-22%,4µM*,0%,46%,?,-14%,-25%,-19%,2%
NC(=O)c1ccc(NC(=O)CSc2nc3ccccc3c(=O)n2CCCN2CCOCC2)cc1,-17%,·,-2%,0%,·,·,·,·,·
Cc1ccc(Nc2cc(C)c3c(O)cccc3n2)cc1C,-46%,?,-6%,-3%,6%[38.3 µM],-1%,?,?,21µM*
CCN(CC)c1ccc(N=C2C(=O)Nc3ccccc32)cc1,-8%,-16%,-4%,?,-2%[38.3 µM],-21%,0.26µM*,?,0.73µM*
Cn1nnc2c(N3CCN(c4ccc(F)cc4)CC3)ncnc21,·,·,2%,·,·,·,·,·,·
COc1cccc(CN2CCN(Cc3cccc(Oc4ccccc4)c3)CC2)c1OC,109%,16µM*,-9%,?,-25%,?,1%,-5%,5%
CCn1c(SCC(=O)N/N=C/C=C/c2ccco2)nnc1-c1ccccc1,-12%,-10%,-10%,-1%,·,·,·,·,·
